Assay outcomes (PubChem BioAssay)
A selection: hits, their analogues and other compounds. The true share with any hit is near 4.8%.
DRD3 antagonist – D3 dopamine receptor (human) antagonism; D3R cells, DiscoveRx beta-arrestin luminescence, antagonist mode; stronger effect = lower value; AID 652054; hit rate 2.5% among 360,000; max response, negative = inhibition, %; in the data active means max response below about -50%; inconclusive means no clear call, values can overlap the other calls; further: on the % scale 0 is the no-effect control and ±100 the full control effect
Target sequence (P35462 whole entry, looked up): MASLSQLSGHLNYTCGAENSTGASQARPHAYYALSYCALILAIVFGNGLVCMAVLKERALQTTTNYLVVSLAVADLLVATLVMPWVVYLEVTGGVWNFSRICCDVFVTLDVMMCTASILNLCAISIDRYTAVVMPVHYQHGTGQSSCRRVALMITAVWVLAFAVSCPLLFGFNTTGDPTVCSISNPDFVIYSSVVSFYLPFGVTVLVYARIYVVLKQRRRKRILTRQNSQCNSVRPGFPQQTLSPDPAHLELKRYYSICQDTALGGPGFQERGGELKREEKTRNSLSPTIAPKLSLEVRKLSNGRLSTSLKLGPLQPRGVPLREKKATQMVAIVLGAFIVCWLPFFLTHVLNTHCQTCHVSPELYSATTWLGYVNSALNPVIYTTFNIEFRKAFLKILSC
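Cells plated overnight at 1500 cells/well, then exposed to library compounds with dopamine controls for 90 minutes at 37 degrees C. DiscoveRx reagent added for 30–60 minutes at room temperature; luminescence read, quantitative HTS format.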
ATXN2 expr inh – inhibitors of ATXN2 expression; Potency, µM (series often up to 57 µM), for the others: at the highest dose activity change, negative = inhibition, usual class: inhibitors; HEK-293 ATXN2-luciferase reporter, luminescence, 24 h; AID 1745845; hit rate 0.72% among 360,000; further: potency means the concentration at half of the fitted maximal effect; on the % scale 0 is the no-effect control and ±100 the full control effect; nearly all actives have a fitted effect of over 55% in size
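ATXN2-luciferase reporter cells (luciferase flanked by upstream and downstream ATXN2 gene portions) were treated 24 h at 37 °C with compounds at up to 57 uM. SteadyGlo luminescence gave expression; GF-AFC fluorescence gave viability.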
HepG2 viability – kills HepG2 cells in TGF-b inhibitor counter-screen | HepG2 CAGA-GFP viability, ATP luminescence, 18 h | Potency, µM (top dose mostly 46.1 µM), without a hit: at the highest dose activity change, negative = cytotoxicity, most hits filed as cytotoxic | hit rate 0.76% among 410,000 | AID 588856; further: potency means the concentration at half of the fitted maximal effect
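HepG2 CAGA-GFP cells (1000/well, DMEM with 1% FBS) received compound, then TGF-beta at 500 pg/mL final, and were incubated 18 hours at 37 degrees C. Viability was read by CellTiter-Glo luminescence. Media-only wells were set as complete cell-killing and DMSO as no toxicity.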
ATXN viability – viability counter-screen for ATXN expression inhibitors. S2 cells (HEK-293 line with an ATXN2-luciferase reporter) viability, CellTiter-Fluor protease fluorescence, 24 h. Potency, µM (doses to about 56.7 µM), actives largely listed as cytotoxic. hit rate 0.49% among 400,000. AID 651635; further: potency means the concentration at half of the fitted maximal effect; nearly all actives have a fitted effect of over 40% in size
D3 ag – activates the human D3 dopamine receptor | AID 652048 | D3R DiscoveRx beta-arrestin cells, luminescence, 90 min | max activation, % | P35462 | hit rate 0.58% among 410,000; in the data active means max activation above about 30%; further: 0% is about no effect
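Cells at 1500/well, incubated overnight, then treated with pinned compounds (dopamine as control) for 90 min at 37 degrees C. DiscoveRx reagent added for 30 - 60 minutes at room temperature; luminescence read.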
TGFb SMAD3 inh – TGF-b pathway inhibition. HepG2 CAGA-GFP TGF-b/SMAD3 reporter, GFP fluorescence, 18 h; TGF-beta stimulated, 500 pg/mL final. Potency, µM (top dose mostly 46.1 µM), for inactives: at the highest dose activity, negative = inhibition, hits mostly inhibitors. hit rate 1.2% among 410,000. AID 588855; further: potency means the concentration at half of the fitted maximal effect; on the % scale 0 is the no-effect control and ±100 the full control effect; nearly all actives have a fitted effect of over 65% in size
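HEPG2 CAGA-GFP cells (1000/well, DMEM with 1% FBS) were pre-incubated 2 h at 37 degrees C, given compound by pin tool, then stimulated with TGF-beta at 500 pg/mL final for 18 h before per-cell GFP fluorescence imaging.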
* marks the source's active call; other numbers are inactive results; ! = repeats disagree. Unless noted, the call rests on the fitted dose curve; in most records, active means well fitted curve in the direction sought with a large enough effect; inconclusive means small, poorly fitted or top-dose-only effect, or another doubt; inactive means no such curve, though single readings can be large; an effect the other way counts as inactive or inconclusive.

For CC(O)(COc1ccccc1)c1ccc2c(c1)CN(Cc1ccc3nsnc3c1)CCO2 (stereo unspecified) the results were ATXN viability inactive.
COc1ccccc1-c1nc(SCC(=O)NCc2ccccc2)c2c(=O)n(C)c(=O)n(C)c2n1 was read as ATXN2 expr inh -1%, HepG2 viability -2%, ATXN viability inactive, D3 ag 8 and TGFb SMAD3 inh -33%.
`Nc1nc(CN2CCCCCC2)nc(Nc2ccccc2)n1` gave DRD3 antagonist inconclusive, ATXN2 expr inh -25%, HepG2 viability -16%, ATXN viability inactive, D3 ag 1 and TGFb SMAD3 inh 3%.
Screening CC[C@@]12C(=O)N(c3cccc(Br)c3)C(=O)N1[C@H](c1ccc(F)cc1)[C@@H]1C(=O)N(C3CCCCC3)C(=O)[C@@H]12 returned DRD3 antagonist 38, ATXN2 expr inh -9%, HepG2 viability -25%, ATXN viability inconclusive, D3 ag -21 and TGFb SMAD3 inh -26%.
Screening O=C(Nc1ccccc1F)c1ccc(CN2CCN(c3ccccc3)CC2)cc1 returned DRD3 antagonist -54*, ATXN2 expr inh -26%, HepG2 viability -41%, ATXN viability inconclusive, D3 ag -2 and TGFb SMAD3 inh -21%.
CCOC(=O)c1c(C)[nH]c(C2=NNC(=Nc3ccccc3)SC2)c1C was read as DRD3 antagonist 15, HepG2 viability -34%, ATXN viability inconclusive, D3 ag 0 and TGFb SMAD3 inh 10µM*.
Cc1ccc(-c2csc(C(C)(O)c3ccc(F)c(F)c3)n2)cc1C (stereo unspecified) was read as DRD3 antagonist -69*, ATXN2 expr inh -35%, HepG2 viability -58%, ATXN viability inactive, D3 ag -9 and TGFb SMAD3 inh inconclusive.
`COc1ccc(NC(=O)CSC2=Nc3ccccc3C3=NC(CC(=O)NCc4ccc(F)cc4)C(=O)N23)cc1` (stereo unspecified) gave HepG2 viability -2%, D3 ag -14 and TGFb SMAD3 inh 4%.
Screening O=C(Nc1ccccc1)Nc1ncc(C(F)(F)F)cc1Cl returned DRD3 antagonist -23, HepG2 viability -24%, ATXN viability inactive, D3 ag -4 and TGFb SMAD3 inh -14%.
`COc1ccc(CC(=O)NC(C)CCc2ccccc2)cc1OC` (stereo unspecified) gave DRD3 antagonist -17, ATXN2 expr inh -11%, HepG2 viability 9%, ATXN viability inactive, D3 ag -14 and TGFb SMAD3 inh 1%.
O=C(CN1CCCC1)Nc1ccc(S(=O)(=O)N2CCCCC2)cc1 was read as DRD3 antagonist 5, ATXN2 expr inh inconclusive, HepG2 viability 2%, ATXN viability inconclusive, D3 ag -1 and TGFb SMAD3 inh 8%.
`O=C(CN1C(=O)COc2ccccc21)NCCN1CCCC1` gave DRD3 antagonist -13, HepG2 viability -47%, ATXN viability inactive, D3 ag -9 and TGFb SMAD3 inh -3%.
For COc1cc(CN2C(=O)CC[C@@H]3CN(Cc4ccccn4)CC[C@@H]32)cc(OC)c1OC the results were ATXN viability inactive.
`CCCCN(C)CCNC(=O)c1cc(-c2ccc(Cl)s2)nc2ccccc12` gave ATXN2 expr inh -24%, HepG2 viability -6%, ATXN viability inactive, D3 ag -23 and TGFb SMAD3 inh -17%.
Screening CCc1cc(=O)oc2cc(C)c(CN3CCCC(C)C3)c(O)c12 (stereo unspecified) returned DRD3 antagonist -28, ATXN2 expr inh 15%, HepG2 viability -10%, ATXN viability inactive, D3 ag -24 and TGFb SMAD3 inh -1%.
COc1ccc(OCCN2CCC(C(=O)NC(c3ccc(OC)cc3)c3ccccn3)CC2)cc1 (stereo unspecified) was read as DRD3 antagonist -67*, ATXN2 expr inh 2%, HepG2 viability -24%, ATXN viability inactive, D3 ag -22 and TGFb SMAD3 inh 0%.
For CCC(Sc1nc(=O)cc(N)n1-c1cccc(C)c1)C(=O)Nc1cc(C)on1 (stereo unspecified) the results were DRD3 antagonist -16, ATXN2 expr inh -7%, HepG2 viability -7%, ATXN viability inactive, D3 ag 0 and TGFb SMAD3 inh 3.5µM*.
Screening Cc1ccc(C(=O)NCCN2CCCC2)cc1 returned DRD3 antagonist inconclusive, ATXN2 expr inh -6%, HepG2 viability 1%, ATXN viability inactive, D3 ag -27 and TGFb SMAD3 inh -32%.
Screening Cc1ccc(NC(=S)N=Nc2c(O)[nH]c3ccccc23)cc1 returned DRD3 antagonist -16, ATXN2 expr inh inconclusive, HepG2 viability -39%, ATXN viability inconclusive, D3 ag -15 and TGFb SMAD3 inh 4µM*.
`Cc1ccc(S(=O)(=O)C2(C(=O)Nc3ccc(Cl)c(C(F)(F)F)c3)CC2)cc1` gave ATXN2 expr inh -18%, HepG2 viability -50%, ATXN viability inconclusive, D3 ag 3 and TGFb SMAD3 inh 11µM*.
Screening C[C@@H](C(=O)Nc1ccc2ccccc2c1)[C@H]1C[C@]1(C)[C@H](NC(=O)c1cccnc1)c1ccccc1 returned DRD3 antagonist -50*, ATXN2 expr inh inconclusive, HepG2 viability -45%, ATXN viability inconclusive, D3 ag 0 and TGFb SMAD3 inh inconclusive.
`CCCCNCCOCCOc1ccc(C)cc1Br` gave DRD3 antagonist -81*, ATXN2 expr inh -8%, HepG2 viability -45%, ATXN viability inactive, D3 ag -15 and TGFb SMAD3 inh 8%.
CCOC(=O)c1cnc(-n2nc(C)cc2C)nc1NC(C)c1ccccc1 (stereo unspecified) was read as DRD3 antagonist -59*, ATXN2 expr inh inconclusive, HepG2 viability -8%, ATXN viability inconclusive, D3 ag -9 and TGFb SMAD3 inh -4%.
`Cc1cccc(OCCNc2cc(N3CCN(CCO)CC3)ccc2[N+](=O)[O-])c1` gave DRD3 antagonist -58*, ATXN2 expr inh -18%, HepG2 viability -43%, ATXN viability inconclusive, D3 ag -13 and TGFb SMAD3 inh 1%.
Screening CC(C)(C)NNC(=S)Nc1ccc(S(=O)(=O)N2CCOCC2)cc1 returned DRD3 antagonist 6, ATXN2 expr inh -14%, HepG2 viability -13%, ATXN viability inactive, D3 ag 32* and TGFb SMAD3 inh 1%.
`Cc1cc(O)c(C(=O)/C=C/c2cccc([N+](=O)[O-])c2)c(=O)o1` gave DRD3 antagonist -11, ATXN2 expr inh -4%, HepG2 viability -6%, ATXN viability inactive, D3 ag -12 and TGFb SMAD3 inh -11%.
`C=CCN(C(=O)CCc1ccccc1OC)c1nc(-c2ccc(S(C)(=O)=O)cc2)cs1` gave DRD3 antagonist 0, ATXN2 expr inh 6%, HepG2 viability 4.5µM*, ATXN viability inactive, D3 ag -4 and TGFb SMAD3 inh 1%.
For CCCn1c2ccccc2c2cnn(CC(=O)NCCCN(Cc3ccccc3)C(C)C)c(=O)c21 the results were ATXN2 expr inh -23%, HepG2 viability -43%, ATXN viability inconclusive, D3 ag -4 and TGFb SMAD3 inh inconclusive.
CN1CCC(=C2c3ccccc3C(O)c3ccccc32)CC1 (stereo unspecified) was read as DRD3 antagonist -80*, HepG2 viability 2%, ATXN viability inactive, D3 ag 2 and TGFb SMAD3 inh 8%.
